According to PubChem BioAssay AID1332 (Southern Research Institute, 2008):
≈ marks a conversion by molar mass, not a printed value. About 170 (15%) of roughly 1,100 compounds were called active. How the calls were made is not given here. A selection follows. Non-standard residues stand in square brackets, D forms with d. Residues, ends and D or L forms follow the SMILES beside them. *: point of attachment. Sta = CC(C)C[C@H](N)[C@@H](O)CC(=O)O; Isovaleryl = CC(C)CC(=O)*

experiment: Mycobacterium tuberculosis H37Rv growth inhibition, confirmatory dose response, cytotoxicity (AID 1332);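 on CC50: Vero cells exposed to compounds for 72 hours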;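 on IC50: bacteria incubated 7 days before adding Alamar blue readout reagent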; details: M. tuberculosis H37Rv growth inhibition; CC50: measured here: Vero cell cytotoxicity; IC50: measured here: IC50 H37Rv replicates

Structure (SMILES) | CC50 | IC50 | outcome
C[N+]1(C)CCC(=C(c2ccccc2)c2ccccc2)CC1 | – | > 20 µg/mL | inactive
CCCc1cc(=O)[nH]c(=S)[nH]1 | – | > 20 µg/mL | inactive
CN1CC[C@]23c4ccccc4N[C@H]1[C@]21CCN(C)[C@H]3Nc2ccccc21 | – | > 20 µg/mL | inactive
CC(C)CC(=O)N[C@H](C(=O)N[C@H](C(=O)N[C@@H](CC(C)C)[C@@H](O)CC(=O)N[C@@H](C)C(=O)N[C@@H](CC(C)C)[C@@H](O)CC(=O)O)C(C)C)C(C)C (Isovaleryl-VV[Sta]A[Sta]-OH) | – | > 20 µg/mL | inactive
C[C@@H]1CC[C@H]2[C@@H](C)C(=O)O[C@@H]3OC4(C)CC[C@@H]1[C@]32OO4 | – | > 20 µg/mL | inactive
Cc1cc(-c2ccccc2)nnc1NCCN1CCOCC1 | – | > 20 µg/mL | inactive
CC(C)(C)C(=O)OCOC(=O)[C@@H]1N2C(=O)[C@@H](NC(=O)[C@H](N)c3ccccc3)[C@H]2SC1(C)C | – | > 20 µg/mL | inactive
COc1ccc(CC(C)(N)C(=O)O)cc1OC (stereo not drawn) | > 6 µg/mL | > 20 µg/mL | inactive
COc1ccc2cc1Oc1ccc(cc1)C[C@H]1c3cc(c(OC)cc3CCN1C)Oc1c(OC)c(OC)cc3c1[C@H](C2)N(C)CC3 | > 6 µg/mL | > 20 µg/mL | inactive
COC1=CC(=O)C[C@@H](C)[C@]12Oc1c(Cl)c(OC)cc(OC)c1C2=O | > 6 µg/mL | > 20 µg/mL | inactive
CO[C@@]1(NC(=O)[C@H](C(=O)O)c2ccc(O)cc2)C(=O)N2C(C(=O)O)=C(CSc3nnnn3C)CO[C@@H]21 | – | > 20 µg/mL | inactive
CCCCc1ccc(C(=O)O)nc1 | > 6 µg/mL | 3.88 µg/mL (≈ 21.7 µM) | active
C[n+]1cccc(C(=O)[O-])c1 | – | > 20 µg/mL | inactive
Cc1cc(C)nc(NS(=O)(=O)c2ccc(N)cc2)n1 | – | > 20 µg/mL | inactive
Nc1ccc(S(=O)(=O)Nc2ccccn2)cc1 | – | > 20 µg/mL | inactive
CC(C)(C)NC[C@@H](O)COc1cccc2c1CCCC2=O | – | > 20 µg/mL | inactive
C=Cc1c(C)c2cc3nc(cc4[nH]c(cc5nc(cc1[nH]2)C(C)=C5CCC(=O)O)c(CCC(=O)O)c4C)[C@@]1(C)C3=CC=C(C(=O)OC)C1C(=O)OC (stereo partly drawn) | – | > 20 µg/mL | active
Nc1ccc(S(=O)(=O)NC(=O)c2ccccc2)cc1 | – | > 20 µg/mL | inactive
CCOC(=O)[C@H](CCc1ccccc1)N[C@@H](C)C(=O)N1C(C(=O)O)C[C@@H]2CCC[C@@H]21 (stereo partly drawn) | – | > 20 µg/mL | inactive
CN[C@@H]1[C@H](O)[C@H](NC)[C@H]2O[C@@]3(O)C(=O)C[C@@H](C)O[C@H]3O[C@@H]2[C@H]1O | – | 7.14 µg/mL (≈ 21.5 µM) | active
CC1=C(C(=O)O)N2C(=O)[C@@H](NC(=O)[C@H](N)c3ccc(O)cc3)[C@H]2SC1 | – | > 20 µg/mL | inactive
CN1CCCN(C(c2ccccc2)c2ccc(Cl)cc2)CC1 (stereo not drawn) | > 6 µg/mL | 19.3 µg/mL (≈ 61.3 µM) | active

Structure (SMILES) | CC50 | IC50 | outcome
CCCCc1ccc2nc(NC(=O)OC)[nH]c2c1 | 0.043 µg/mL (≈ 0.174 µM) | > 20 µg/mL | inactive
C[C@H]1CCC2(NC1)O[C@H]1C[C@H]3[C@@H]4CC[C@H]5C[C@@H](O[C@@H]6O[C@H](CO)[C@H](O[C@@H]7O[C@H](CO)[C@@H](O)[C@H](O[C@@H]8OC[C@@H](O)[C@H](O)[C@H]8O)[C@H]7O[C@@H]7O[C@H](CO)[C@@H](O)[C@H](O)[C@H]7O)[C@H](O)[C@H]6O)CC[C@]5(C)[C@H]4CC[C@]3(C)[C@H]1[C@@H]2C (stereo partly drawn) | 3.98 µg/mL (≈ 3.85 µM) | > 20 µg/mL | inactive
CN(C)CCC(c1ccc(Cl)cc1)c1ccccn1 (stereo not drawn) | – | > 20 µg/mL | inactive
OCCOCCN1CCN(C(c2ccccc2)c2ccc(Cl)cc2)CC1 (stereo not drawn) | – | > 20 µg/mL | inactive
C[N+](C)(CCOc1ccccc1)Cc1ccccc1 | – | > 20 µg/mL | inactive
Clc1ccc(Cn2c(CN3CCCC3)nc3ccccc32)cc1 | – | 3.58 µg/mL (≈ 11 µM) | active
CN(C)CCC=C1c2ccccc2CCc2ccccc21 | > 6 µg/mL | 16.2 µg/mL (≈ 58.3 µM) | active
Cc1cc(C(=O)NNCc2ccccc2)no1 | – | > 20 µg/mL | inactive
COc1c2c(nc3ccccc13)OC(C(C)(O)CO)C2 (stereo not drawn) | – | > 20 µg/mL | inactive
O=C1C(=O)c2ccccc2C(O)=C1C1CCC(c2ccc(Cl)cc2)CC1 (stereo not drawn) | > 6 µg/mL | 10.1 µg/mL (≈ 27.6 µM) | active
CN1CC[C@@]2(C)c3cc(O)ccc3N(C)[C@H]12 | – | > 20 µg/mL | inactive
CCc1nc(N)nc(N)c1-c1ccc(Cl)cc1 | 1.26 µg/mL (≈ 5.06 µM) | 7.67 µg/mL (≈ 30.8 µM) | active
Cc1noc(NS(=O)(=O)c2ccc(N)cc2)c1C | – | 8.76 µg/mL (≈ 32.8 µM) | active
O=C(CCNNC(=O)c1ccncc1)NCc1ccccc1 | – | 0.393 µg/mL (≈ 1.32 µM) | active
CC1(C)S[C@@H]2[C@H](NC(=O)C(C(=O)O)c3ccsc3)C(=O)N2[C@H]1C(=O)O (stereo partly drawn) | – | > 20 µg/mL | inactive
CC(=O)NS(=O)(=O)c1ccc(N)cc1 | – | > 20 µg/mL | inactive
CCc1cc(C(N)=S)ccn1 | – | 1.95 µg/mL (≈ 11.7 µM) | active
Cc1cc(CC(=O)O)n(C)c1C(=O)c1ccc(Cl)cc1 | – | > 20 µg/mL | inactive
C=C(C)[C@@H]1C2C(=O)O[C@H]1[C@H]1OC(=O)[C@@]34OC3C[C@]2(O)[C@@]14C (stereo partly drawn) | – | > 20 µg/mL | inactive
CC(O)(P(=O)(O)O)P(=O)(O)O | – | > 20 µg/mL | inactive
CNC(C)CCC=C(C)C (stereo not drawn) | – | > 20 µg/mL | inactive
CN1C(CC(O)c2ccccc2)CCCC1CC(O)c1ccccc1 (stereo not drawn) | – | > 20 µg/mL | inactive

Structure (SMILES) | CC50 | IC50 | outcome
Cc1c(-c2ccccc2)oc2c(C(=O)OCCN3CCCCC3)cccc2c1=O | – | > 20 µg/mL | inactive
C[C@H]1[C@H](C)CC[C@]2(C(=O)O)CC[C@]3(C)C(=CC[C@@H]4[C@@]5(C)CC[C@H](O)C(C)(C)[C@@H]5CC[C@]43C)[C@H]12 | – | > 20 µg/mL | inactive
O=C(CCCN1CCC(O)(c2ccc(Cl)cc2)CC1)c1ccc(F)cc1 | – | > 20 µg/mL | inactive
Nc1ccc(S(=O)(=O)Nc2ncccn2)cc1 | – | 13.4 µg/mL (≈ 53.4 µM) | active
CN(C)CC/C=C1\c2ccccc2CSc2ccccc21 | > 6 µg/mL | > 20 µg/mL | inactive
CC(=O)Nc1cc2ccccc2oc1=O | – | > 20 µg/mL | inactive
C[N+]1(C)C[C@@H](O)C[C@H]1C(=O)[O-] | – | > 20 µg/mL | inactive
O=C1OC(CN2CCOCC2)CN1/N=C/c1ccc([N+](=O)[O-])o1 (stereo not drawn) | – | > 20 µg/mL | inactive
C[C@@H]1C[C@H]2[C@@H]3C[C@H](F)C4=CC(=O)C=C[C@]4(C)[C@@]3(Cl)[C@@H](O)C[C@]2(C)[C@H]1C(=O)COC(=O)C(C)(C)C | > 6 µg/mL | > 20 µg/mL | inactive
CN1CCN(C(c2ccccc2)c2ccccc2)CC1 | – | > 20 µg/mL | inactive
Cc1c(C)c2c(c(C)c1O)CCC(C)(C(=O)O)O2 (stereo not drawn) | – | > 20 µg/mL | inactive
C[N+]1(C)C2CC[C@H]1CC(OC(=O)C(CO)c1ccccc1)C2 (stereo partly drawn) | – | > 20 µg/mL | inactive
C=C1CC[C@H](O)C/C1=C/C=C1\CCC[C@]2(C)[C@@H]([C@H](C)CCCC(C)C)CC[C@@H]12 | – | > 20 µg/mL | inactive
Nc1ccc(S(=O)(=O)Nc2ccc(Cl)nn2)cc1 | – | 4.37 µg/mL (≈ 15.3 µM) | active
COc1ccc2c(c1)N(C[C@H](C)CN(C)C)c1ccccc1S2 | > 6 µg/mL | > 20 µg/mL | inactive
O=C(CCCN1CCN(c2ccccn2)CC1)c1ccc(F)cc1 | – | > 20 µg/mL | inactive
O=C(CCCN1CCC(O)(c2ccc(Br)cc2)CC1)c1ccc(F)cc1 | – | > 20 µg/mL | inactive
CN(C)CC/C=C1\c2ccccc2COc2ccccc21 | – | > 20 µg/mL | inactive
Cc1ccnc(NS(=O)(=O)c2ccc(N)cc2)n1 | – | > 20 µg/mL | inactive
CC1(C)OC(=O)NC1=O | – | > 20 µg/mL | inactive
CN1CCC(=C2c3ccccc3CCc3sccc32)CC1 | > 6 µg/mL | > 20 µg/mL | inactive
CC(C)NNC(=O)c1ccncc1 | – | > 20 µg/mL | inactive

Structure (SMILES) | CC50 | IC50 | outcome
CC(CN(C)C)CN1c2ccccc2Sc2ccccc21 (stereo not drawn) | > 6 µg/mL | > 20 µg/mL | inactive
Nc1nc2c(c(=O)[nH]1)N(C=O)C(CNc1ccc(C(=O)N[C@@H](CCC(=O)O)C(=O)O)cc1)CN2 (stereo partly drawn) | – | > 20 µg/mL | inactive
CC(=O)Nc1ccc(O)cc1 | – | > 20 µg/mL | inactive
C[C@@H]1CCC[C@H](C)N1 | – | > 20 µg/mL | inactive
CC(=O)c1ccc2c(c1)N(CCCN1CCC(CCO)CC1)c1ccccc1S2 | – | > 20 µg/mL | inactive
CCN[C@H]1C[C@H](C)S(=O)(=O)c2sc(S(N)(=O)=O)cc21 | – | > 20 µg/mL | inactive
CCCCOc1ccc(CC(=O)NO)cc1 | > 6 µg/mL | > 20 µg/mL | inactive
C/C(=C(/CCO)SSCC1CCCO1)N(C=O)Cc1cnc(C)nc1N (stereo not drawn) | – | > 20 µg/mL | inactive
CC(C)(C)NC(=O)[C@@H]1C[C@@H]2CCCC[C@@H]2CN1C[C@@H](O)[C@H](Cc1ccccc1)NC(=O)[C@H](CC(N)=O)NC(=O)c1ccc2ccccc2n1 | – | 17.3 µg/mL (≈ 25.7 µM) | active
CNCC(O)c1ccc(O)c(OC)c1 (stereo not drawn) | – | > 20 µg/mL | inactive
O=C1N=C(O)CN1/N=C/c1ccc(-c2ccc([N+](=O)[O-])cc2)o1 | – | > 20 µg/mL | inactive
CO[C@H]1C=C2CCN(C)[C@H]2C2c3cc4c(cc3C(=O)O[C@@H]21)OCO4 (stereo partly drawn) | – | > 20 µg/mL | inactive
Cc1c(N(C)CS(=O)(=O)O)c(=O)n(-c2ccccc2)n1C | – | > 20 µg/mL | inactive
O=C(O)COCCN1CCN(C(c2ccccc2)c2ccc(Cl)cc2)CC1 (stereo not drawn) | – | > 20 µg/mL | inactive
CCCCc1cc2ccccc2c(OCCN(C)C)n1 | – | 13.5 µg/mL (≈ 49.5 µM) | active
CN(C)C(=O)C(CCN1CCC(O)(c2ccc(Cl)cc2)CC1)(c1ccccc1)c1ccccc1 | – | 10.9 µg/mL (≈ 22.9 µM) | active
CC(C)(C)NCC(O)COc1cccc2c1CCC(=O)N2 (stereo not drawn) | – | > 20 µg/mL | inactive
OCCN1CCN(CC/C=C2/c3ccccc3Sc3ccc(Cl)cc32)CC1 | > 6 µg/mL | 9.26 µg/mL (≈ 23.1 µM) | active
CC(C)n1c(/C=C/[C@H](O)C[C@H](O)CC(=O)O)c(-c2ccc(F)cc2)c2ccccc21 | 0.354 µg/mL (≈ 0.86 µM) | > 20 µg/mL | inactive
